The values that follow come from publication PMC7862700, “An all-to-all approach to the identification of sequence-specific readers for epigenetic DNA modifications on cytosine”.

Common to all, as to assay: DAPPL (digital affinity profiling via proximity ligation, sequencing); 10 mM Tris-HCl pH 7.5, 50 mM NaCl, 1 mM DTT, 4% glycerol, room temperature, 30 min; GST-TFs on glutathione beads, 16-mer random dsDNA library, 0.1% formaldehyde crosslink after washing; high values mean tight binding
One assay concerns the target T1, FLI1 (Homo sapiens, UniProt Q01543 1-452).
T1 sequence: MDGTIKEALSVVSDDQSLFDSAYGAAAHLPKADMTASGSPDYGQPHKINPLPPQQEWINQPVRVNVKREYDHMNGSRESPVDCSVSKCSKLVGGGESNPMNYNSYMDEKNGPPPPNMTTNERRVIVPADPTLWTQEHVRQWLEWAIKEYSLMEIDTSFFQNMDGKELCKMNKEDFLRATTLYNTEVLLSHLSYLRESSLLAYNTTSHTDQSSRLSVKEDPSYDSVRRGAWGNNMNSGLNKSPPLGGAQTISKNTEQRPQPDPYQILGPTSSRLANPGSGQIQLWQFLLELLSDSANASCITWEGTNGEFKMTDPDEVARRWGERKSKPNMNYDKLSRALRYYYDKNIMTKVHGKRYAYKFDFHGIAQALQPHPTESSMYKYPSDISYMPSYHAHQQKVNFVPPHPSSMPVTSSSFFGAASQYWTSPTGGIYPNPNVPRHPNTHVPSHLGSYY
The note with it: protein: recombinant; tags: N-terminal GST; dsDNA, one strand shown. A digest of the protocol: (§1)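 Pools were built from human transcription factors expressed in yeast as GST fusions, captured on glutathione beads and DNA-barcoded, along with a tag-only sample. Incubation with 200 nmole of a 16-mer random double-stranded DNA library lasted 30 min at room temperature in Tris/NaCl/DTT/glycerol buffer, and was followed by washing, 0.1% formaldehyde crosslinking, proximity ligation, PCR amplification and Illumina NextSeq500 sequencing. Binding signal is the quotient of each hexamer's read frequency for a factor and its frequency for the tag-only sample.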

The next assay addresses T2, ELK1 (Homo sapiens, UniProt P19419 1-428).
T2 sequence: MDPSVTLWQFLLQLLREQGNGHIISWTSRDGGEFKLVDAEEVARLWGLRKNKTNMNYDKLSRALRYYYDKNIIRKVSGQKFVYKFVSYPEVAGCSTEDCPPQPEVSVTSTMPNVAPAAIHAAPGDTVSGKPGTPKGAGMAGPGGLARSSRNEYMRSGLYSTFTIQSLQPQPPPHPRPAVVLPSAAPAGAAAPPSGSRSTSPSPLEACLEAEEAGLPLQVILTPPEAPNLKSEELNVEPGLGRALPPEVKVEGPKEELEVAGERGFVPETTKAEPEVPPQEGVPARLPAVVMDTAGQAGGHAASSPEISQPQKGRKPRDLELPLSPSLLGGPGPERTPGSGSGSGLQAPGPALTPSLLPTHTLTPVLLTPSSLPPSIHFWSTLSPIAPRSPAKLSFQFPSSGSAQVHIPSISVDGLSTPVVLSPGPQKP
The note with it: protein: recombinant; tags: N-terminal GST; dsDNA, one strand shown. A digest of the protocol:
as §1

A further assay has as its target T3, GABPA (Homo sapiens, UniProt Q06546 1-454).
T3 sequence: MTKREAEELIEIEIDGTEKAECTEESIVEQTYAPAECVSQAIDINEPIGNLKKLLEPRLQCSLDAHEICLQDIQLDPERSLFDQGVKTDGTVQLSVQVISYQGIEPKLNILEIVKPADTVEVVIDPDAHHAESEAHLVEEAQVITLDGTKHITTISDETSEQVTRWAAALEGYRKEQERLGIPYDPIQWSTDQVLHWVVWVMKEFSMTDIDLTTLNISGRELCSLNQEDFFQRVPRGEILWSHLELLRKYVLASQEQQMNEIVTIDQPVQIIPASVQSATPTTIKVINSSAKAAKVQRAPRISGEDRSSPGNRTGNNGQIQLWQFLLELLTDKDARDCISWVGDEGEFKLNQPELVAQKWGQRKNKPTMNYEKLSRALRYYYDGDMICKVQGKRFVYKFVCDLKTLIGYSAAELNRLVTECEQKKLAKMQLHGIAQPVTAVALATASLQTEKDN
The note with it: protein: recombinant; tags: N-terminal GST; dsDNA, one strand shown. In a few lines: as §1

Another assay has as its target T4, ERG (Homo sapiens, UniProt P11308 1-479).
T4 sequence: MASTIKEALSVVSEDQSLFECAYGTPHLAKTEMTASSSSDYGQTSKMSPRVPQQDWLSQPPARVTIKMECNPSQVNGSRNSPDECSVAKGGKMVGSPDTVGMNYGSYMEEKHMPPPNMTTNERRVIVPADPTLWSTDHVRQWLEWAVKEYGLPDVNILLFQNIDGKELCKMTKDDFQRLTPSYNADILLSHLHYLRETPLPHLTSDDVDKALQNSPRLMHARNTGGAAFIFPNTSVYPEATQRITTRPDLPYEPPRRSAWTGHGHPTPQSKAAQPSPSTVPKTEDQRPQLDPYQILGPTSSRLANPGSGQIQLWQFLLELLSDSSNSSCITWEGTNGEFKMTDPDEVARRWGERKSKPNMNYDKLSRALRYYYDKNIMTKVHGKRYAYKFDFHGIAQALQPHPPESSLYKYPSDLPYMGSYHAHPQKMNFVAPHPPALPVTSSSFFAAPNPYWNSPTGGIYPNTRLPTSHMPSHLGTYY
Particulars: protein: recombinant; tags: N-terminal GST; dsDNA, one strand shown. A digest of the protocol: as §1

Another assay concerns the target ELF1 (Homo sapiens, UniProt P32519 1-619). Particulars: protein: recombinant; tags: N-terminal GST; dsDNA, one strand shown. In a few lines:
as §1

For another assay, the target named is T5, EHF (Homo sapiens, UniProt Q9NZC4 1-300).
T5 sequence: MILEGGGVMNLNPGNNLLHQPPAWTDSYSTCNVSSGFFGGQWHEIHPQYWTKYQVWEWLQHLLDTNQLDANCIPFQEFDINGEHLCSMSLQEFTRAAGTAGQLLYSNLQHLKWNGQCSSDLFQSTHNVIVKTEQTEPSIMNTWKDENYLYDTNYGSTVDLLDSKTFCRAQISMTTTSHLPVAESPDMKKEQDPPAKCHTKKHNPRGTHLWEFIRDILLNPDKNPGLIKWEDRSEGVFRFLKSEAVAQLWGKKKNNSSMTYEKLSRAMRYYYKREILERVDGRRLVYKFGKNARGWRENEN
The note with it: protein: recombinant; tags: N-terminal GST; dsDNA, one strand shown. A digest of the protocol: as §1

In a further assay the target is SPI1 (Homo sapiens, UniProt P17947 1-270). Particulars: protein: recombinant; tags: N-terminal GST; dsDNA, one strand shown. A digest of the protocol:
as §1

The next assay has as its target SPIB (Homo sapiens, UniProt Q01892 1-262). The note with it: protein: recombinant; tags: N-terminal GST; dsDNA, one strand shown. A digest of the protocol: as §1
A further assay concerns the target T6, ELK3 (Homo sapiens, UniProt P41970 1-407).
T6 sequence: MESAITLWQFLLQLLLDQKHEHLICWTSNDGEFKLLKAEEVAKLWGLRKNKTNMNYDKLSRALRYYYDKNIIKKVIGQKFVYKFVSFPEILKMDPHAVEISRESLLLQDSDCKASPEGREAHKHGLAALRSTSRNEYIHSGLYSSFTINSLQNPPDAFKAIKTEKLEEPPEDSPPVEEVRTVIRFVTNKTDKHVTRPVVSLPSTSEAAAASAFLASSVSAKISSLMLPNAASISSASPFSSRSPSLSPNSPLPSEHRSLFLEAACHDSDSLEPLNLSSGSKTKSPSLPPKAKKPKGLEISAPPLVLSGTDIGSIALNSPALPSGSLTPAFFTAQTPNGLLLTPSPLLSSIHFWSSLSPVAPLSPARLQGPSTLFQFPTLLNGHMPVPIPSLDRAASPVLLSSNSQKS
The note with it: protein: recombinant; tags: N-terminal GST; dsDNA, one strand shown. In a few lines:
as §1

The target in the next assay is T7, FEV (Homo sapiens, UniProt Q99581 1-238).
T7 sequence: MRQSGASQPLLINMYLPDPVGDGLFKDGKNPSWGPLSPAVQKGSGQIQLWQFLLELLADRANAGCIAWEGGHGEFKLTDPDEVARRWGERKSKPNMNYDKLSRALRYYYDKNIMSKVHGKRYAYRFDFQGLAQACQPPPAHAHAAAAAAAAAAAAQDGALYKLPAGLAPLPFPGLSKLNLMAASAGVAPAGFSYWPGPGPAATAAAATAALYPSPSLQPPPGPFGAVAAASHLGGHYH
Particulars: protein: recombinant; tags: N-terminal GST; dsDNA, one strand shown. A digest of the protocol: as §1

The next assay concerns the target ETV5 (Homo sapiens, UniProt P41161 1-510). Particulars: protein: recombinant; tags: N-terminal GST; dsDNA, one strand shown. A digest of the protocol: as §1
For a further assay, the target named is HSF1 (Homo sapiens, UniProt Q00613 1-529). Particulars: protein: recombinant; tags: N-terminal GST; chain copies: 3; dsDNA, one strand shown. A digest of the protocol: as §1
Chain of HSF1 (Q00613 whole entry): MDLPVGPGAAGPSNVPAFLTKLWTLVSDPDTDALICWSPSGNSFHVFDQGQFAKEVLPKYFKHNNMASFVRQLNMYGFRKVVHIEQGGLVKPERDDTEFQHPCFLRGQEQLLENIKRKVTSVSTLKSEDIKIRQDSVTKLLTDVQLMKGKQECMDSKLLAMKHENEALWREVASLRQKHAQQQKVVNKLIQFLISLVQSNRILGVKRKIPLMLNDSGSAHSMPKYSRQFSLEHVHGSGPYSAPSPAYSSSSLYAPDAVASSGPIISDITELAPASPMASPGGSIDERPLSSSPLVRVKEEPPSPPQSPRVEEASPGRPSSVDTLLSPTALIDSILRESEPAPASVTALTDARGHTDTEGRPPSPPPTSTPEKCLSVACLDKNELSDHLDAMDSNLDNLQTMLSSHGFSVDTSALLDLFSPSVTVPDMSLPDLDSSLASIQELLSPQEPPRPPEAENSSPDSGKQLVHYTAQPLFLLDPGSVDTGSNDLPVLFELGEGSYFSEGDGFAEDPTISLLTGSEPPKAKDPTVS
The target of the next assay is T8, SPIC (Homo sapiens, UniProt Q8N5J4 1-248).
T8 sequence: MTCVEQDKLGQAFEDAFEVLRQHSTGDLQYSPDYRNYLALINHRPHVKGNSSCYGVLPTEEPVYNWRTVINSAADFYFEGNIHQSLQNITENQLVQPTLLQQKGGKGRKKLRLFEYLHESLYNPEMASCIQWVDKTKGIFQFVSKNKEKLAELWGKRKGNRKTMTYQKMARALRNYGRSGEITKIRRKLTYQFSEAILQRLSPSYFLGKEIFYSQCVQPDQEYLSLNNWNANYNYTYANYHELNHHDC
Particulars: protein: recombinant; tags: N-terminal GST; dsDNA, one strand shown. A digest of the protocol:
as §1

The next assay concerns the target ELF4 (Homo sapiens, UniProt Q99607 1-663). Particulars: protein: recombinant; tags: N-terminal GST; dsDNA, one strand shown. A digest of the protocol: as §1
The target in the next assay is T9, ELK4 (Homo sapiens, UniProt P28324-2 1-405).
T9 sequence: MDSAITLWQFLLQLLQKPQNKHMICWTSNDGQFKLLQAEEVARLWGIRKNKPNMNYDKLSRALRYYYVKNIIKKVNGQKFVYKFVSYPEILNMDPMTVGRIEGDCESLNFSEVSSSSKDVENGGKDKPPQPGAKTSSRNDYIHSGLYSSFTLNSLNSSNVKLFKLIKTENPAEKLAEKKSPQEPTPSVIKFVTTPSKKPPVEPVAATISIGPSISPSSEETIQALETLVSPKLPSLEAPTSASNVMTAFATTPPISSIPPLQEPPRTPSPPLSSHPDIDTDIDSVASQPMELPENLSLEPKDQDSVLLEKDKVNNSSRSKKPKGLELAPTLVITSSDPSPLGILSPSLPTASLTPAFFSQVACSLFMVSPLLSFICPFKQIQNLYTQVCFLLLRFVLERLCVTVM
The note with it: protein: recombinant; tags: N-terminal GST; dsDNA, one strand shown. In a few lines:
as §1

Another assay has as its target T10, ETV2 (Homo sapiens, UniProt O00321 1-342).
T10 sequence: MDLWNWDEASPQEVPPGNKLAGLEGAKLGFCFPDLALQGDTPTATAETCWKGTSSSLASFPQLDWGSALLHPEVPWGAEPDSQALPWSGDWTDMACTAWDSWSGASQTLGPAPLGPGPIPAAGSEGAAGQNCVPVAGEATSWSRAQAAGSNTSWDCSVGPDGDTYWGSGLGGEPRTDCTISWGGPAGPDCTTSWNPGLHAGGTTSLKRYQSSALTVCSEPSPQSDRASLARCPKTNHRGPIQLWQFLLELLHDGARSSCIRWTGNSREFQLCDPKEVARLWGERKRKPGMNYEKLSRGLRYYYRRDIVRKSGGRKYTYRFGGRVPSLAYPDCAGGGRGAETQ
Particulars: protein: recombinant; tags: N-terminal GST; dsDNA, one strand shown. A digest of the protocol: as §1

For the next assay, the target named is T11, ELF3 (Homo sapiens, UniProt P78545 1-371).
T11 sequence: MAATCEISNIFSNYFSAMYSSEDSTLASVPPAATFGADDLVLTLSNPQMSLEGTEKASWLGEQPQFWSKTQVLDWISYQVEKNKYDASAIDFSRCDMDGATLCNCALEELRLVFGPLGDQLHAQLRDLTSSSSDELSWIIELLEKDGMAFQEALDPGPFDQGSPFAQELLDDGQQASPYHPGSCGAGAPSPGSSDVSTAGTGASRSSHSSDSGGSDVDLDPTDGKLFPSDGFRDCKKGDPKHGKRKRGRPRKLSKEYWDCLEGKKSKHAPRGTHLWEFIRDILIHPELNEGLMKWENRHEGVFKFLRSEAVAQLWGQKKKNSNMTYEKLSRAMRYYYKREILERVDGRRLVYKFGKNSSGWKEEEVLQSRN
Particulars: protein: recombinant; tags: N-terminal GST; dsDNA, one strand shown. In a few lines: as §1

The next assay addresses CRX (Homo sapiens, UniProt O43186 1-299). Particulars: protein: recombinant; tags: N-terminal GST; dsDNA, one strand shown. In a few lines:
as §1

Another assay concerns the target ETV1 (Homo sapiens, UniProt P50549 1-477). Particulars: protein: recombinant; tags: N-terminal GST; dsDNA, one strand shown. In a few lines:
as §1

Chain of ELF1 (P32519 whole entry): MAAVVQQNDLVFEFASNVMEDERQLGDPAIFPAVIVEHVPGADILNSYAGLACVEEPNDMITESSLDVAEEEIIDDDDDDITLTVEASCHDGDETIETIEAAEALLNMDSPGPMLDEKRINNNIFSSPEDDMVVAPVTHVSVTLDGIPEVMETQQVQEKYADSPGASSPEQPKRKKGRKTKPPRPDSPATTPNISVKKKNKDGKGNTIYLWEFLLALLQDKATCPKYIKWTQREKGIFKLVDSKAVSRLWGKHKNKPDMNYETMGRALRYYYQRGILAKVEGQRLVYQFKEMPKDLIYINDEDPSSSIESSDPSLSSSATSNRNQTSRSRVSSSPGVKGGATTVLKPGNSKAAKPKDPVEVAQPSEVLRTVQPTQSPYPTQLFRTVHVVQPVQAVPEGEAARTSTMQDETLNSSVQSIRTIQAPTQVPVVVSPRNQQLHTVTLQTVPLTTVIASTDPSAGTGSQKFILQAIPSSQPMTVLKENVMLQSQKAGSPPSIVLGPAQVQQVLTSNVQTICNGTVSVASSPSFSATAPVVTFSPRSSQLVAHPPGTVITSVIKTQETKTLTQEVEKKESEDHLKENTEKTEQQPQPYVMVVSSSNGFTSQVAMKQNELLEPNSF
Chain of ELF4 (Q99607 whole entry): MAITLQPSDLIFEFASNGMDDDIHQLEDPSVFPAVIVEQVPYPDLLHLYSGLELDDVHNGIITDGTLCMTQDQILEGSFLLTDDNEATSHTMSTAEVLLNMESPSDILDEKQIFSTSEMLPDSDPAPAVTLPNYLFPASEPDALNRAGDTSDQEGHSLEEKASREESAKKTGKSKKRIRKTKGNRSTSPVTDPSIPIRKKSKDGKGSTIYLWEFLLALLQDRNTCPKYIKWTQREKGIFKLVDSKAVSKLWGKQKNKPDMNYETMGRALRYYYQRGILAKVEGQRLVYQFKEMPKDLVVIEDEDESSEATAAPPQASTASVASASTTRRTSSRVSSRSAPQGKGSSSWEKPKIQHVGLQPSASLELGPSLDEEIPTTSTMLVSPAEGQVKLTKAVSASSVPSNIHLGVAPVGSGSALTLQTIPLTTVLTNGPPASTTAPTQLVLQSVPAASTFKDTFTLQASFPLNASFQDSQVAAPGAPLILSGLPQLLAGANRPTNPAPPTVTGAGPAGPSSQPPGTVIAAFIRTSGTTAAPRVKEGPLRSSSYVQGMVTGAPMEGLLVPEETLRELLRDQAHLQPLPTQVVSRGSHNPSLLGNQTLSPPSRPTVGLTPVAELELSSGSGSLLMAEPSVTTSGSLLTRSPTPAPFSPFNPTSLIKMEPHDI
Chain of ETV5 (P41161 whole entry): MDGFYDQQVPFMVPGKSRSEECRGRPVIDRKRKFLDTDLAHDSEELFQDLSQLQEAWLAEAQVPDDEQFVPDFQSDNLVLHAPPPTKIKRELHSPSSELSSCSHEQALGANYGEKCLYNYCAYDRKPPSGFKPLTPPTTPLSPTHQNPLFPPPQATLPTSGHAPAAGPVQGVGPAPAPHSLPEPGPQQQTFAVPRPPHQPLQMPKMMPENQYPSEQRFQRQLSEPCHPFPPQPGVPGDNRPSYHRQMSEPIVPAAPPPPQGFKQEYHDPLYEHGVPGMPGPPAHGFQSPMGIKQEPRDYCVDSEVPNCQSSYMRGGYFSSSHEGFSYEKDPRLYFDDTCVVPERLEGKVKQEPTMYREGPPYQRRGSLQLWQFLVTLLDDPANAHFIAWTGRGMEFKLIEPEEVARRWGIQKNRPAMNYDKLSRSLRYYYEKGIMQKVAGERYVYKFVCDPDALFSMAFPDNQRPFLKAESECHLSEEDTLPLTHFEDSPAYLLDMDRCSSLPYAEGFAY
Chain of SPIB (Q01892 whole entry): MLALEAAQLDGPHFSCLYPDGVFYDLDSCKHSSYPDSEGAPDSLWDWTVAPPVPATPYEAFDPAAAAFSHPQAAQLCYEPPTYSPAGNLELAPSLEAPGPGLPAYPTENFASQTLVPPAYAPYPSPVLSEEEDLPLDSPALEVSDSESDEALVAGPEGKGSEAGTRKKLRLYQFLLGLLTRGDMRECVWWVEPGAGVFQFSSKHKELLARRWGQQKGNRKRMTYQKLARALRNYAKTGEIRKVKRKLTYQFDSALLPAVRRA
Chain of ETV1 (P50549 whole entry): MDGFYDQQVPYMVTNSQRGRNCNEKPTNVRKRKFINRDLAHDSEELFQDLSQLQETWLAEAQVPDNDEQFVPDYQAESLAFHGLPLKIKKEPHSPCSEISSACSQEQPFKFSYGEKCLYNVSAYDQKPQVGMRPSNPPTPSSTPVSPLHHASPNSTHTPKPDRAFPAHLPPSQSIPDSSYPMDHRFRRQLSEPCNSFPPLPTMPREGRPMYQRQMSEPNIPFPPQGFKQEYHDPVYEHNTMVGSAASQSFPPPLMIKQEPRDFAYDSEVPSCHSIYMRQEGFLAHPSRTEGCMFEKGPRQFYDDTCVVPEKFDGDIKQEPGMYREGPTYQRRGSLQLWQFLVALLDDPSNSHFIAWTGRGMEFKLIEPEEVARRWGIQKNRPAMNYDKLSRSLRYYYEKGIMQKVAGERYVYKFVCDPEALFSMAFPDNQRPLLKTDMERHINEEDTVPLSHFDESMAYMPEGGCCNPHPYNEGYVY
Chain of CRX (O43186 whole entry): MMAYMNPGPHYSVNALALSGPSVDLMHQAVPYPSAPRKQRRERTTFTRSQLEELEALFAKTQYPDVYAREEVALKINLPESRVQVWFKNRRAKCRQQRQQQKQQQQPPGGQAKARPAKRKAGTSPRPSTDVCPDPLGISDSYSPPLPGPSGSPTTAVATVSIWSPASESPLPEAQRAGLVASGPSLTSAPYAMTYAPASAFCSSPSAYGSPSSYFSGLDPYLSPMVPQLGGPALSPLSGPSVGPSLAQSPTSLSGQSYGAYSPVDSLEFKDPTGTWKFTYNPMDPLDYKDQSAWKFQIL

In the case of ATTAAC, the binding signal in the assay with FLI1 was 1.29 fold enrichment (6-mer frequency, TF over GST control); with ELK1 it was 1.16 fold enrichment (6-mer frequency, TF over GST control); with GABPA, 1.22 fold enrichment (6-mer frequency, TF over GST control); with ERG, 1.21 fold enrichment (6-mer frequency, TF over GST control); with ELF1 it was 1.32 fold enrichment (6-mer frequency, TF over GST control); with EHF, 1.16 fold enrichment (6-mer frequency, TF over GST control). Also, the binding signal with SPI1 is 1.18 fold enrichment (6-mer frequency, TF over GST control); in the assay with SPIB, 1.24 fold enrichment (6-mer frequency, TF over GST control); in the assay with ELK3 it was 1.26 fold enrichment (6-mer frequency, TF over GST control); with FEV it was 1.27 fold enrichment (6-mer frequency, TF over GST control); with ETV5, 1.27 fold enrichment (6-mer frequency, TF over GST control); with HSF1, 2.07 fold enrichment (6-mer frequency, TF over GST control). Moreover, the binding signal in the assay with SPIC was 1.3 fold enrichment (6-mer frequency, TF over GST control); with ELF4 it was 1.3 fold enrichment (6-mer frequency, TF over GST control); with ELK4 it was 1.25 fold enrichment (6-mer frequency, TF over GST control); in the assay with ETV2 it was 1.21 fold enrichment (6-mer frequency, TF over GST control); with ELF3, 1.29 fold enrichment (6-mer frequency, TF over GST control); with CRX it was 3.36 fold enrichment (6-mer frequency, TF over GST control). In addition, the binding signal with ETV1 is 1.27 fold enrichment (6-mer frequency, TF over GST control).
